# Bioassay records from PubChem BioAssay.
# Sm TGR inh = S. mansoni TGR enzyme inhibition. Q962Y6. Potency, µM (highest dose often 114 µM), for the others: at the top dose activity change, negative = inhibition, most hits filed as inhibitors. AID 485364. purified TGR, DTNB reduction, TNB absorbance 405 nm. 360,000 tested, 3% active; further: potency means the concentration at half of the fitted maximal effect; on the % scale 0 is the no-effect control and ±100 the full control effect; nearly all actives have a fitted effect of over 60% in size
#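 First, TGR (20 nM dispensed) and NADPH were mixed with compound. Second, a 15 min room-temperature incubation followed. Third, further NADPH and then DTNB were added to start the reaction. Finally, TNB absorbance was monitored kinetically.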
# Pf growth 96h = P. falciparum growth inhibition at 96 hour, primary screen for plastid delayed-death inhibitors | P. falciparum luciferase reporter growth, 96 h | Potency, µM (highest dose often 28.7 µM), inactives show at the highest dose activity change, negative = inhibition, most hits filed as inhibitors | 320,000 tested, 6.9% active; further: potency means the concentration at half of the fitted maximal effect; on the % scale 0 is the no-effect control and ±100 the full control effect
#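 Readout is luminescence from an integrated firefly luciferase in P. falciparum. Red cells, 2% hematocrit and 0.05% parasitemia final, were cultured with compound through two parasite generations (96 hours) at 37 C, 5% CO2.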
# Pf growth 48h = inhibits P. falciparum growth in the first generation, 48 h | Potency, µM (top dose mostly 28.7 µM), for the others: at the top dose activity change, negative = inhibition, actives largely listed as inhibitors | 310,000 tested, 5.9% active | P. falciparum luciferase growth in erythrocytes, 48 h; further: potency means the concentration at half of the fitted maximal effect; on the % scale 0 is the no-effect control and ±100 the full control effect
#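 Read-out is firefly luciferase luminescence from an integrated reporter in P. falciparum, so falling signal marks reduced parasite growth. Infected erythrocytes were at 2% hematocrit and 0.1% parasitemia (final) in Albumax-supplemented RPMI 1640.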
# HCV inhibitor = blocks hepatitis C virus; AID 651820; Potency, µM (series often up to 41.8 µM), for the others: at the top dose activity change, negative = inhibition, actives largely listed as inhibitors; 340,000 tested, 3.4% active; Huh7.5.1 HCVcc-Cre infection, luciferase reporter, 44 h; further: potency means the concentration at half of the fitted maximal effect; on the % scale 0 is the no-effect control and ±100 the full control effect
#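 Reporter virus HCVcc-Cre (~0.5 moi) infects cells exposed to compound; seeding density 1,000 cells/well with 4 h settling beforehand. Luminescence, 15 sec read, taken 44 h post-infection following a 15 min RT substrate incubation.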
# HCMV antiviral = blocks human cytomegalovirus replication; HFF cells, HCMV-luciferase reporter, 72 h; stronger effect = lower value; activity change, negative = inhibition, % at 57.5 µM; 410,000 tested, 4.5% active; AID 1259415; in the data active means activity change below about -60%; inconclusive means no clear call, values can overlap the other calls; inactive means above about -39%; further: on the % scale 0 is the no-effect control and ±100 the full control effect
#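 Compounds were evaluated in HFFs infected with an HCMV luciferase reporter virus (MOI 1 PFU/cell). Luciferase in lysates collected 72 h post infection served as the replication measure.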
# SARS PLP yeast = inhibitors of SARS-CoV papain-like protease in yeast; AID 485353; 330,000 tested, 0.19% active; Potency, µM (top dose mostly 32.9 µM), for the others: at the top dose activity, positive = growth rescue, actives largely listed as activators; S. cerevisiae expressing SARS-CoV PLpro, growth rescue; calls by dose curve; further: potency means the concentration at half of the fitted maximal effect; 0% is about no effect; nearly all actives have a fitted effect of over 55% in size
# * = called active by the depositor; ? = inconclusive; / = no result shown; [ ] = another dose, or the depositor's remark. Rows were chosen to be rich in hits. Some 15% of all compounds tested hit in one or more screens of this group. Unless noted, the call rests on the fitted dose curve; in most records, active means well fitted curve in the direction sought with a large enough effect; inconclusive means small, poorly fitted or top-dose-only effect, or another doubt; inactive means no such curve, though single readings can be large; an effect the other way counts as inactive or inconclusive.
SMILES,Sm TGR inh,Pf growth 96h,Pf growth 48h,HCV inhibitor,HCMV antiviral,SARS PLP yeast
CCCN(CC)c1ncnc2[nH]ncc12,/,/,/,0%,-65*,/
Cc1nc([N+](=O)[O-])cn1CC(=O)c1ccc(Br)cc1,8%,85%,4%,2%,6,0%
Cc1cc2c(sc3c(C)ccc(C)c32)c(C)n1,0%,33%,41%,?,84,0%
COc1cccc(CN(C)S(=O)(=O)c2ccccc2Br)c1,/,/,/,?,1,21%
COC(=O)c1scc(-c2ccc(C)cc2)c1S(=O)(=O)N1CCN(c2ccccc2)CC1,1%,/,/,/,-4,/
CC(C)OC(=O)c1c2nc3ccccc3nc2n2c1[nH]c(=O)c1ccccc12,2%,6.6µM*,0%,6%,/,-3%
COc1cc(Nc2ccc(S(N)(=O)=O)cc2)c([N+](=O)[O-])nc1[N+](=O)[O-],20µM*,2%,2%,8%,-19,0%
Cc1ccc(S(=O)(=O)Nc2cc(C(C(=O)OC(C)C)C(=O)C(F)(F)F)c(O)c3ccccc23)c(C)c1 (configuration not stated),-22%,5.2µM*,13µM*,?,-21,-66%
COc1cccc(/C=C/C(=O)Nc2ccc(OC)nc2)c1,-13%,5%,19%,5%,-66*,-48%
O=C(NCc1ccccc1Cl)c1ccc(CSc2nc3ccncc3[nH]2)cc1,-2%,?,12µM*,-5%,0,0%
Cc1occc1C(=O)Nc1nnc(-c2cccs2)s1,/,62%,66%,11%,16,1%
CCCOc1ccc(C2C(C#N)=C(N)Oc3nc[nH]c(=O)c32)cc1OC (configuration not stated),-4%,/,-8%,30%,31,15%
Clc1ccc(C2CC(c3ccco3)n3ncnc3N2)cc1Cl (configuration not stated),11µM*,3%,-7%,0%,106,18%
O=C1c2ccccc2-c2cccnc21,5%,23%,/,-3%,-104*,6%
CCOc1ccc(S(=O)(=O)N2CCCCC2)cc1NC(=O)CN1C(=O)NC(C)(c2ccc(C)cc2)C1=O (configuration not stated),6%,7.4µM*,13µM*,10µM*,/,-1%
CCOC(=O)c1nc(S(C)(=O)=O)ncc1Cl,8.9µM*,?,-7%,?,-70*,-23%
COc1ccc(-c2noc(CC(=O)Nc3ccc(F)cc3F)n2)cc1,2%,/,/,/,-32,/
Cc1ccc2cc(C)c(NCCO)nc2c1,0%,-9%,-9%,-5%,-60*,2%
N#CCC(CNc1ncc(C(F)(F)F)cc1Cl)OC(=O)c1ccc(Cl)cc1Cl (configuration not stated),16%,2.3µM*,2.9µM*,7%,-25,-16%
Brc1ccc(-c2nc3ncccn3c2NC2CCCCC2)o1,35µM*,54%,/,-15%,?,-8%
Cc1oc(-c2ccc(Cl)cc2)cc1C(=O)O,0%,128%,144%,-3%,120,-10%
CC1=CCC2C(=O)N(c3ccc(C(=O)Nc4ccccc4Cl)cc3)C(=O)C2C1 (configuration not stated),-2%,12%,17%,-6%,-102*,0%
Cc1noc(C)c1COC(=O)C1CCN(S(=O)(=O)c2ccc(F)cc2)CC1,-16%,?,?,-7%,7,1%
CCN(CC)S(=O)(=O)c1ccc(O)c(NC(=O)COc2ccc(S(=O)(=O)N3CCOCC3)cc2)c1,/,/,/,12%,6,/
Cc1ccc(S(=O)(=O)NC(=O)c2ccccc2C)cc1,1%,-26%,31%,3%,-21,1%
SMILES,Sm TGR inh,Pf growth 96h,Pf growth 48h,HCV inhibitor,HCMV antiviral,SARS PLP yeast
CSc1ccc(CCNC(=O)Cn2nc(C)n3c(cc4sccc43)c2=O)cc1,2%,/,/,/,-15,/
CC(=O)Nc1ccc(-c2nccc3[nH]nc(-c4cccc(C(F)(F)F)c4)c23)cc1,/,/,/,/,-102*,/
CCN(CC)C(=O)c1sc(NC(=O)c2ccoc2C)c(C(=O)OC)c1C,-1%,6%,-13%,19%,23,9%
CC(C)(C)OC(=O)/C=C/[C@@H]1Cc2ccccc2N1,/,/,/,/,33,/
CN(CCCn1ccc(NC(=O)OCc2ccccc2)nc1=O)Cc1ccco1,/,/,/,/,24,/
COc1ccc(C(=O)[C@H]2[C@H]3C(=O)N(c4ccccc4)C(=O)[C@H]3C3C=CC=NN32)cc1 (some centres not stated),?,50%,17µM*,2%,194,2%
COc1ccc(Cl)cc1N1C(=NC(=O)C2CCCCC2)SC2CS(=O)(=O)CC21 (configuration not stated),-24%,8%,23%,6%,-35,1%
COc1ccccc1CNC(=O)CCc1c(C)nc2c(c(C)nn2-c2ccc(C)c(C)c2)c1C,1%,/,/,/,-4,/
COc1ccccc1CNc1nc(NCCOc2ccccc2Cl)c2sccc2n1,/,/,/,/,-61*,/
COc1ccc(NC(=O)c2cccc(S(=O)(=O)N3CCCCCC3)c2)cc1,1%,6%,?,?,-88*,1%
Cc1ccc(S(=O)(=O)c2nnn3c2nc(N2CCC(C(N)=O)CC2)c2cc(Cl)ccc23)cc1C,-8%,/,/,/,5,/
CCOc1ccc(NC(=O)CSc2nccn2Cc2ccco2)cc1,-6%,0%,?,-12%,53,2%
Cc1cc(/C([O-])=C(/C(=S)Nc2ccc(F)cc2)[n+]2ccccc2)c(C)n1Cc1ccccc1Cl,3%,9.3µM*,?,?,22,-5%
Clc1cccc(-c2nn3c(Cn4cnc5ccccc54)nnc3s2)c1,0%,13%,13µM*,-30%,31,-1%
COc1ccc(C)cc1S(=O)(=O)N1CCC(C(=O)NCCc2ccccc2)CC1,-3%,31%,5%,-26%,-25,16%
Cc1ccc(-c2nc3ncccn3c2Nc2ccc3c(c2)OCO3)o1,?,?,-18%,-7%,47,5%
C#CC[N+](C)(C)CC#Cc1ccc(C)cc1,3%,?,1.9µM*,-1%,-90*,-3%
